The source of these data is the supplement of paper PMC6555819.

This assay concerns VDR:RXRa (NR concentration 270 nM, RXRa partner concentration 90 nM). As to the kind of experiment: PBM binding z-score (relative to random genomic background probes); higher = stronger binding; sequences stand for … in GC…GCGATTGACAGCGTAGAATGAAGG
The procedure: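 Protein-binding microarray (Agilent 4x180K custom design, double-stranded 60-nt probes: 5' GC cap, 34-nt variable region, 24-nt constant primer region; full probe sequence given). Purified or IVT nuclear receptor:RXRα heterodimers (3:1 NR:RXRα, mostly 270:90 nM) or homodimers were incubated for 1 h in PBS with 2% milk and no ligand, then detected with Alexa488 antibodies. Fluorescence from o1-orientation probes (~5 replicates averaged) was converted to z-scores against 500 random hg19 background probes. Variable regions are seed direct-repeat (DR0–DR5) sites, all their single-nucleotide variants and half-site ablations.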
Sequence GCTATTACTTGAAAGGGCAACCGAATGATTCTCG came in with a PBM binding z-score of 0.432.
Sequence ATCGAAAGGTCGAGCTGAGTATAGAGAAAGGGAA showed a PBM binding z-score of 2.53.
Sequence ACTAGTTGGGCAGCTGAGGTCACACACAATTCGG gave a PBM binding z-score of 3.72.
Consider TCTTGTAGATCAGCAGGTTCAGAAAGCTGGCCAA, for which the PBM binding z-score is 3.4.
Sequence GTACCAAGGTGAATAGGTCGTTAATGAGTAGGCG came in with a PBM binding z-score of 0.93.
In the case of AATACAGGGTCAACGTAGGCCAGAGTACGCACAG it was 5.06; in that of CCGACTGGGCCAAAAAGGTCATTGATGCCGATAA, 4.64; in that of TCTCGGAGGACACGAAAGGTCCGAGCTCGACATC, -0.242.
Consider GGTGCTAGGTCAACTGATGGTCAGCTAAAGCTCG, for which the PBM binding z-score came out at 1.89.
In the case of CGAACTAGGTCATAGACAGGACAGTGAATAGTAA, the PBM binding z-score is 1.78.
With GCAGACAGGTGCAACGCAGGTAACTCAGGGTGGC, the PBM binding z-score was -0.467.
For the sequence TGAATGAGGTTCAAGATCAGGGAACGTGGCGTCG, the PBM binding z-score was determined as 1.56.
In the case of AGCCAAAGTTCACTAGGTAACGTAAGATTCAGCT it was 3.41; in that of CGTCCAAGGTCAAAGTTCAGTGAAGAGATGACGG, 5.84; in that of AGAACGAGGGCACGCTGAGTTGATAGCAGAGTAG, 2.2.
In the case of GCTTACGGGTCAAAGGTAATAGCATGAATAGAAT it was 4.12; in that of GCAACGAGGGCAAAGTTGATAGCATCTGTCGACG, 1.26; in that of ATCTCTAGGTAAAGATAGTTCAGAGAATGCAAAT, 0.478.
For the sequence ACTTACGGGTCAACGAGCTTATAGCACGCGTATA, the PBM binding z-score is 3.97.
In the case of ATATGGAGGTTATCGGGTCATTCAGTTTGCGCAT it was 5.78; in that of TAGCCTATGTCAGATCGGGCCAGTATACGCTATA, -0.407.
For the sequence AGAATGAGGTTGTACGTAGATCAGGGAAGAAAGT, the PBM binding z-score came out at 0.177.
With CCTAGCAGGTCAGGGTCACTCAAGCATTTCGCTT, the PBM binding z-score worked out at 4.13.
CTAACTAGGTCATTGACAGGACAGTGAATAGTAA had a PBM binding z-score of 2.2.
In the case of ATCGAAAGGTTGTGAGGTGAGTATACAGAAAGGC, the PBM binding z-score came out at 0.652.
In turn, GCTATTAGTGGAAAGGGCAACCGAATGATTCTCG gave a PBM binding z-score of 0.104.
TCATATGGGTAAAAGGTGAAAGTCGGTGTGGTAA: the PBM binding z-score is 1.34.
Take CCTAGTTGGTCAAGGTCACACGCGCTATAGGTAC: the PBM binding z-score came to 4.29.
CCTAGTTGGTCAATGTCACACACGCTATAGGTAC: the PBM binding z-score was 0.974.
In the case of GCTCGGAGGACGAGGTCAGAGCTTTGTCCGTAGA it was 2.2.
On to CCGAGCAGGCCAATCTGGGTCACTCAAGGCTTGA, for which the PBM binding z-score was 0.157.
For TCTGCTAGGTCAACAATGGTCAGCTAATCTGCTA, the PBM binding z-score worked out at 1.84.
In the case of TGTCAAAGTTCATAGGTAACGTAAGTATCCACAC it was 4.67; in that of TCATATAGGTAATATAGGTGAAAGTCGGCATCTA, 0.836.
In turn, CCTTACGAGTCAAGGTTATAGCACGGGTGGTACG yielded a PBM binding z-score of 0.509.
The value for GCTGCTAGGTCCGGTTGGTCAGCTAACGGGTACG was -0.965; that for AGAACGAGGGGAATGAGTTGATAGCACGGGTGGC was 2.09.
The value for ACAGACGGGTGATGAAGGTAACTCAGGCTATCAT was 0.177.
ATATGTAGGCTATCGGGTCATTCAGTTTGCGCAT registered a PBM binding z-score of 4.58.
The sequence CCGACTGGGGCAGAAAGGTTACCATCCCATCCGG returned a PBM binding z-score of 0.789.
